Results reported in the supplement of paper PMC8975748.
Where a name gives a salt, the structure may show the parent alone.

The molecules below were run on Saccharomyces cerevisiae BY4741 SeMeCo community (assay: z-score of subpopulation abundance vs DMSO median, subpopulation auxotrophic for LUM; higher = larger share of this subpopulation than in DMSO controls). Settings: 10 µM; 24 h; SM minimal medium; subpopulation (auxotrophy): LUM.
Procedure: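 Fluorescent four-plasmid SeMeCo (self-establishing metabolically cooperating S. cerevisiae BY4741 community; plasmids pH-mRuby2, pL-mWasabi, pU-eCFP, pM-TagRFP657) was grown 24 h in minimal SM medium with each Selleck FDA-approved drug at 10 µM in 384-well plates. Cells were fixed and imaged by high-content confocal microscopy. For each auxotrophic subpopulation (and the prototroph), a z-score gives the deviation from the DMSO vehicle-control population median.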

Row | SMILES | z-score of subpopulation abundance
1 | CC1(C)S[C@@H]2[C@H](NC(=O)[C@H](N)c3ccccc3)C(=O)N2[C@H]1C(=O)OCOC(=O)[C@@H]1N2C(=O)C[C@H]2S(=O)(=O)C1(C)C [Sultamicillin] | 1.13
2 | CSCC1CN(/N=C/c2ccc([N+](=O)[O-])o2)C(=O)O1 (stereo not given) [Nifuratel] | -2.95
3 | Clc1ccc(COC(Cn2ccnc2)c2ccc(Cl)cc2Cl)c(Cl)c1 (stereo not given) [Miconazole Nitrate] | 0.15
4 | Cc1c(OCC(F)(F)F)ccnc1C[S+]([O-])c1nc2ccccc2[nH]1 (stereo not given) [Lansoprazole] | 1.02
5 | CC(C(=O)O)c1ccc2c(c1)CC(=O)c1ccccc1S2 (stereo not given) [Zaltoprofen] | -0.71
6 | CC(=O)OCC[N+](C)(C)C [Acetylcholine iodide] | -1.27
7 | Cc1c(-c2ccc(O)cc2)n(Cc2ccc(OCCN3CCCCCC3)cc2)c2ccc(O)cc12 [Bazedoxifene Acetate] | 0.65
8 | Nc1c2c(nc3ccccc13)CCCC2 [Tacrine hydrochloride hydrate] | 0.71
9 | Cc1nccn1CC1CCc2c(c3ccccc3n2C)C1=O (stereo not given) [Ondansetron Hydrochloride Dihydrate] | -0.16
10 | CC(C)c1c(C(=O)Nc2ccccc2)c(-c2ccccc2)c(-c2ccc(F)cc2)n1CC[C@@H](O)C[C@@H](O)CC(=O)O [Atorvastatin Calcium] | 4.29
11 | COc1ccc(Cc2cnc(N)nc2N)cc1OC [Diaveridine] | -0.41
12 | O=C1[C@H]2CCCC[C@H]2C(=O)N1CCCCN1CCN(c2nsc3ccccc23)CC1 [Perospirone hydrochloride] | 0.12
13 | C[C@@H](O)[C@H]1C(=O)N2C(C(=O)O)=C(S[C@@H]3CN[C@H](C(=O)N(C)C)C3)[C@H](C)[C@H]12 [Meropenem] | -0.39
14 | COc1cc(O)c(C(=O)Nc2nc(C(=O)NCCN(C(C)C)C(C)C)cs2)cc1OC [Acotiamide hydrochloride] | -0.38
15 | O=C(O)CCC(=O)c1ccc(-c2ccccc2)cc1 [Fenbufen] | -0.23
16 | N[C@H]1CONC1=O [L-Cycloserine] | 1.18
17 | COc1ccc2cc3[n+](cc2c1OC)CCc1cc2c(cc1-3)OCO2 [Berberine chloride] | -0.34
18 | Oc1c(I)cc(I)c2cccnc12 [Diiodohydroxyquinoline] | 2.87
19 | Nc1ccc(S(=O)(=O)c2ccc(N)cc2)cc1 [Dapson] | 0.92
20 | CN1C2CCC1CC(OC(=O)C(O)c1ccccc1)C2 (stereo not given) [Homatropine Bromide] | 0.09

Row | SMILES | z-score of subpopulation abundance
21 | CNS(=O)(=O)CCc1ccc2[nH]cc(C3CCN(C)CC3)c2c1 [Naratriptan HCl] | -0.24
22 | CCn1cc(C(=O)O)c(=O)c2cc(F)c(N3CCNCC3)cc21 [Norfloxacin] | -0.23
23 | COc1cc([C@@H]2c3cc4c(cc3[C@@H](O[C@@H]3O[C@@H]5CO[C@@H](c6cccs6)O[C@H]5[C@H](O)[C@H]3O)[C@H]3COC(=O)[C@H]23)OCO4)cc(OC)c1O [Teniposide] | 1.42
24 | CCn1cc(C(=O)O)c(=O)c2cc(F)c(N3CCNCC3)nc21 [Enoxacin] | 0.62
25 | CC(=O)OC(C)C[N+](C)(C)C (stereo not given) [Methacholine chloride] | 0.92
26 | NC(=O)c1ncn([C@@H]2O[C@H](CO)[C@@H](O)[C@H]2O)n1 [Ribavirin] | 0.09
27 | CC/C(=C(/CC)c1ccc(O)cc1)c1ccc(O)cc1 [Diethylstilbestrol] | -1.01
28 | O=C1OCCN1/N=C/c1ccc([N+](=O)[O-])o1 [Furazolidone] | -2.42
29 | CC(C)[C@H](N)C(=O)OCCOCn1cnc2c(=O)nc(N)[nH]c21 [Valaciclovir HCl] | -0.29
30 | CC(=O)[C@@]1(O)CC[C@H]2[C@@H]3C[C@H](C)C4=CC(=O)CC[C@]4(C)[C@H]3CC[C@@]21C [Medroxyprogesterone] | 0.93
31 | O=C(Cn1ccnc1[N+](=O)[O-])NCc1ccccc1 [Benznidazole] | 0.15
32 | OCc1ccc(Cl)cc1Cl [2,4-dichlorobenzyl alcohol] | -0.03
33 | Cc1ncc([N+](=O)[O-])n1C [Dimetridazole] | -1.1
34 | COc1ccc2[nH]c([S@@+]([O-])Cc3ncc(C)c(OC)c3C)nc2c1 [NEXIUM (esomeprazole magnesium)] | 0.51
35 | CCCCNc1ccc(C(=O)OCCN(C)C)cc1 [Tetracaine HCl] | 0
36 | CCOc1cc(N)c([N+](=O)[O-])cc1C(=O)NC1CCN(CC2CC=CCC2)CC1 (stereo not given) [Cinitapride Hydrogen Tartrate] | 0.94
37 | C=C1CCN([C@H](C)[C@](O)(Cn2cncn2)c2ccc(F)cc2F)CC1 [Efinaconazole] | 7.49
38 | CN(C)CCc1c[nH]c2ccc(Cn3cncn3)cc12 [Rizatriptan Benzoate] | -0.44
39 | Cc1ccccc1C(OCCN(C)C)c1ccccc1 (stereo not given) [Orphenadrine Citrate] | 0.36
40 | CN1CCN(C2=Nc3cc(Cl)ccc3Nc3ccccc32)CC1 [Clozapine] | 0.32
